# MITF primary = human MITF inhibition, primary screen; AlphaScreen MITF homodimerization, bead proximity signal; inhibition, % at 2.6 µM; 650,000 compounds, 0.91% hits; O75030; in the data active = inhibition above about 50%;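 also: 0% = vehicle wells with protein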
# FBW7 activator = activators of human E3 ligase FBW7; 650,000 compounds, 0.13% hits; AlphaScreen FBW7–phospho-cyclin E peptide binding, activator screen; Q969H0; normalized activity (activation), % at 26.1 µM; in the data active = normalized activity above about 1.9%;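 also: purified mutant Fbw7 with reduced substrate affinity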
# TEAD-YAP inh = TEAD-YAP interaction inhibition; HEK-TIYL cells, TEAD-Gal4/YAP UAS-luciferase luminescence; inhibition, % at 9.12 µM; 640,000 compounds, 1.4% hits; AID 1259422; in the data active = inhibition above about 32%;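 also: 0% = median of test compound wells and 100% = reference inhibitor wells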
# GPR151 activ = activates the human receptor GPR151. PathHunter beta-arrestin GPR151 cells, luminescence. activation, % at 11.2 µM. 650,000 compounds, 1% hits. AID 1508602; in the data active = activation above about 4.9%;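 also: 0% = median of compound wells and 100% = cells with positive control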
# Target sequence (Q8TDV0 whole entry, looked up): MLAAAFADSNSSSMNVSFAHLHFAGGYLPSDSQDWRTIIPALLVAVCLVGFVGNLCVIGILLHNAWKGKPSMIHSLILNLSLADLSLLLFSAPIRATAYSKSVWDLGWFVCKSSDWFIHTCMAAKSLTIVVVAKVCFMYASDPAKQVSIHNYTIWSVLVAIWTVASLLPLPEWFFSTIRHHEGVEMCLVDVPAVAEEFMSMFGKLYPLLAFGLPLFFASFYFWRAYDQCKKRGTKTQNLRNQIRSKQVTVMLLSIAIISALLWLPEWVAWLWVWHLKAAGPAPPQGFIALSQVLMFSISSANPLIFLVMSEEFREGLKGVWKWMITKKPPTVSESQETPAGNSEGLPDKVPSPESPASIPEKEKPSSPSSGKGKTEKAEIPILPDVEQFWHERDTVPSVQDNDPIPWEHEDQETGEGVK
# Active calls of the source: *. Rows were chosen to be rich in hits. Some 3.4% of all compounds tested hit in one or more screens of this group.
SMILES,MITF primary,FBW7 activator,TEAD-YAP inh,GPR151 activ
CCN(CC)c1ccc(C2CC(c3ccc(C)cc3)=NN2C(=O)CCC(=O)O)cc1 (configuration not stated),-14.2,0.1,46.3*,1.0
O=C(/C=C/c1ccco1)Nc1nnc(Cc2ccc(F)cc2)s1,4.4,-0.1,55.4*,-0.1
O=C1CCC(CCNCc2cccnc2)N1CC1(c2ccccc2)CCOCC1 (configuration not stated),0.8,0.1,0.1,0.4
CC(C)C(=O)N1CC[C@@H]2[C@H](CCCN2C(=O)c2cccc(F)c2)C1,6.5,-0.1,11.5,0.3
COc1ccc(NC(=O)Cn2c(=O)c(CNc3ccccc3)cc3ccc(C)cc32)cc1OC,3.5,-0.2,8.3,0.9
COc1cccc(C2=CC(c3cc(Br)ccc3F)n3nnnc3N2)c1 (configuration not stated),4.5,-0.1,46.1*,1.5
Cc1ccc(N=Cc2c(C)[nH]n(-c3cccc(Cl)c3)c2=O)cc1N=Cc1c(C)[nH]n(-c2cccc(Cl)c2)c1=O,10.4,0.2,1.2,2.1
COc1ccc(C(=O)CSc2nc3sc4c(c3c(=O)n2-c2ccccc2)CCC4)cc1OC,-1.6,0.0,14.2,1.1
COc1ccccc1/C=C/c1nn2c(Cn3cnc4ccccc43)nnc2s1,0.5,-0.1,47.9*,0.6
O=C(O)c1ccc2oc(-c3ccccc3)nc2c1,4.2,-0.1,54.6*,-9.3
N#Cc1cc2c(nc1SC1CC(=O)N(c3ccccc3)C1=O)CCC2 (configuration not stated),-9.0,-0.2,39.0*,1.1
Cc1cccc(Nc2nc3nonc3nc2Nc2ccc(F)cc2)c1C,9.8,-0.1,35.0*,1.3
O=C(OCC(=O)N1CCCCCC1)c1cc(O)c(O)c(O)c1,90.7*,-0.2,-1.9,0.9
O=C1CN(Cc2ccccc2)c2ccccc2N1,6.8,-0.1,95.6*,-1.5
COc1ccccc1C(=O)NNC(=S)NC(=O)c1ccc(Cl)cc1Cl,8.5,5.1*,8.8,0.4
O=C(Cc1cn(-c2ccc(NCCCN3CCCC3=O)nn2)c2ccccc12)NCc1cccc(C(F)(F)F)c1,16.8,-0.1,-18.4,-0.8
OCCNc1nc(Nc2ccccc2)nc2c1ncn2-c1ccccc1,7.0,-0.1,49.7*,-0.8
CCc1nnc(SCC(=O)N2c3ccccc3Sc3ccccc32)n1N,6.5,0.3,7.5,2.0
CC(Oc1ccccc1Br)c1nc(-c2nonc2N)no1 (configuration not stated),-4.0,-0.1,-9.3,0.8
COc1cccc2cc(-c3cn4ccccc4n3)c(=O)oc12,7.0,0.1,41.9*,-6.1
CCOC(=O)c1[nH]c(C)c(C(=O)Nc2ccc(OC)cc2)c1C,-0.7,0.1,-3.7,-0.6
COc1cc(C(=O)NN2C(=O)c3ccccc3C2=O)cc(OC)c1OC,-1.7,-0.1,52.5*,-0.3
CC1C=CCC2C(=O)N(c3ccc([N+](=O)[O-])cc3)C(=O)C12 (configuration not stated),5.4,-0.3,0.2,1.6
C/C(=N/NC(=O)c1cc(O)cc(O)c1)c1ccco1,5.0,0.1,0.3,-0.9
Cc1ccc(-c2n[nH]c(=S)n2/N=C/c2ccc(O)c(O)c2O)cc1,26.0,-0.4,0.1,-0.8
SMILES,MITF primary,FBW7 activator,TEAD-YAP inh,GPR151 activ
O=C(O)c1cccc(COc2ccc(CO)cc2Cl)c1,10.6,1.1,95.0*,-13.0
COC(=O)c1cccc2c1NC(c1ccc(Br)cc1)C1CC=CC21 (configuration not stated),22.0,0.1,-9.6,0.1
Fc1ccc(Br)cc1SCCc1ccncc1,-1.2,0.1,4.8,-1.3
Cc1ccc(NC(=O)Cn2cnc3c(cnn3-c3cccc(C)c3C)c2=O)cc1Cl,-5.7,-0.1,5.8,-0.8
Cc1ccc(N(C(C)C(=O)Nc2cccnc2)S(C)(=O)=O)cc1C (configuration not stated),-9.0,0.1,5.9,3.3
CC(NS(=O)(=O)c1ccc(Cl)cc1)C(N)=O (configuration not stated),4.6,0.1,2.7,-1.6
OCCNc1nc(Nc2ccc(-n3ccnc3)cc2)nc2c1ncn2-c1ccsc1,4.3,-0.1,47.5*,0.9
Cc1cc(C)n(CC(O)Cn2c(C)c(C)c3ccccc32)n1 (configuration not stated),52.8*,-0.3,-4.8,-0.2
CCOc1ccc(OCC)c(S(=O)(=O)N2CCN(C)CC2)c1,-10.2,-0.2,-3.5,-0.8
Nc1nc(NCCN2CCOCC2)nc2c1ncn2-c1ccsc1,-0.8,0.0,3.8,0.5
COC(=O)c1cccc2c1N[C@@H](c1ccc(C(=O)O)cc1)[C@H]1CC=C[C@@H]21,58.8*,-0.3,10.6,-1.5
COc1ccc2c(=O)cc(C(Cl)(Cl)Cl)oc2c1,3.2,0.0,14.7,-0.7
CS(=O)(=O)N1CCN(Cc2ccc(Cl)cc2)CC1,-3.5,0.0,40.9*,0.1
COc1ccccc1C1C=C(c2ccc(C)c(C)c2)Nc2ncnn21 (configuration not stated),7.0,0.5,5.2,0.5
C/C(=N/NC(=O)COc1ccc(C)cc1[N+](=O)[O-])c1cccc(Br)c1,3.0,0.8,7.1,0.0
CC(C)n1cnc2c(NCc3nc4ccccc4[nH]3)nc(Nc3nccc4ccccc34)nc21,4.4,0.6,42.9*,0.1
CC(=O)Nc1cc2ccccc2oc1=O,26.0,0.2,-1.7,-1.1
COc1ccc(C2SCCN2S(=O)(=O)c2ccc(NC(C)=O)cc2)cc1 (configuration not stated),12.8,0.6,14.2,2.8
Cc1cc(C)n2cc(CSC3CCCC3)nc2n1,5.3,0.0,-6.7,0.3
CC1(C)N=C(N)N=C(N)N1c1ccc(F)cc1,1.1,-0.1,5.9,-1.4
COc1ccc2nc(N3CCCCC3)sc2c1,13.2,1.6,60.5*,-4.4
CCCOc1ccccc1C1CC(=O)NC2=C1C(=O)CCC2 (configuration not stated),-9.2,0.0,50.2*,-1.1
c1ccc(CSc2nc3ccncc3[nH]2)cc1,-11.4,0.2,56.7*,-2.0
O=C1NC(=O)N(c2ccc(F)cc2)C(=O)/C1=C/c1ccc(O)c(Cl)c1,19.5,0.1,2.7,1.9
CCN1/C(=C/c2ccc3cc(C)ccc3[n+]2CC)C=Cc2ccccc21,8.2,-1.1,92.2*,-1.2
SMILES,MITF primary,FBW7 activator,TEAD-YAP inh,GPR151 activ
COc1ccc(CC(=O)NNC(=O)c2ccc(C(C)(C)C)cc2)cc1,7.5,-0.3,2.7,0.0
CC(=O)Nc1ccc(C2C3=C(COC3=O)Nc3cc4c(cc32)OCO4)cc1 (configuration not stated),10.8,-0.1,-11.2,-0.8
COc1cc(SC)ccc1C(=O)Nc1nc2ccc(S(C)(=O)=O)cc2s1,5.4,0.1,46.5*,-1.1
COC(=O)C1=CN(CC2CCCO2)C=C(C(=O)OC)C1c1cccc(Cl)c1 (configuration not stated),-16.9,0.2,-7.0,0.7
O=C(O)c1cc(S(=O)(=O)Nc2ccc3c(c2)OCCO3)c(Cl)cc1Cl,4.6,0.0,35.7*,1.3
NC(=O)c1c(NC(=O)CSc2nc(-c3ccccc3)cn2N)sc2c1CCC2,-2.3,-0.2,35.8*,0.6

# Bioassay records from PubChem BioAssay.
